# From PubChem
# Most compounds without a hit are left out; they make up all but 1.6% or so of the library.
# KCNQ2 pot – potentiators of rat KCNQ2 potassium channel; Potassium voltage-gated channel subfamily KQT member 2 (Rattus norvegicus), O88943; CHO-K1 KCNQ2, FluxOR thallium flux fluorescence; hits give high values; actives 0.54% (n = 310,000); B-score at 10 µM; AID 2239, 2010;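 active means fluorescence ratio B-score at least 3 SD of library B-scores, with initial fluorescence B-score within 3 of them, cut at about 5.3 in these data; same plate scores as AID 2156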;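 further: B-score of peak minus minimum over baseline fluorescence ratio after K+ and Tl+ stimulus; positive B-score means potentiation of KCNQ2 with more thallium influx and brighter signal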
# KCNQ2 inh – rat KCNQ2 potassium channel inhibitors, primary screen, cell-based, CHO-K1, FluxOR thallium flux, B-score; Potassium voltage-gated channel subfamily KQT member 2 (Rattus norvegicus), O88943; 20 min; hits give low values; B-score at 10 µM; actives 1.1% (n = 310,000); AID 2156, 2009;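 active means fluorescence ratio B-score at most minus 3 library SDs, with starting brightness B-score within 2 library SDs, cut at about -5.5 in these data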
# Active calls of the source: *; i = inactive; nt = not tested or not shown.
SMILES,KCNQ2 pot,KCNQ2 inh
C/C(=C\C(=O)c1ccc(Br)cc1)Nc1ccc(Cl)cc1,nt,i
O=C(NC(=S)Nc1cc(S(=O)(=O)N2CCOCC2)ccc1N1CCOCC1)c1ccco1,nt,i
CC(=O)N(C)c1ccc(NS(=O)(=O)c2cccc3nsnc23)cc1,nt,i
COCC(=O)Nc1sc2c(c1C(=O)OC)CCCC2,nt,i
CCC1(c2ccc(F)cc2)NC(=O)NC1=O (stereo not drawn),nt,i
CN1CCN(S(=O)(=O)c2cccc(C(=O)Nc3cc(Cl)ccc3N3CCOCC3)c2)CC1,-7.5,-7.5*
CC1CCN(C(=O)CCC(=O)N2CC(C)Oc3ccccc32)CC1 (stereo not drawn),nt,i
COC(=O)c1c(NC(=O)CN2CCN(c3ncccn3)CC2)sc(C(N)=O)c1C,nt,i
COC(C(=O)N/N=C(\C)c1ccc(C(C)(C)C)cc1)c1ccccc1 (stereo not drawn),0.5,i
CC1CCc2c(sc(NC(=O)c3ccco3)c2C(=O)O)C1 (stereo not drawn),1.6,i
Nc1c(-c2ccccc2)c(CSc2nc3ccccc3[nH]2)nn1-c1ccc(Cl)cc1,nt,i
Cc1cc(C(C)(C)C)oc1C(=O)N(CC(=O)NC1CCCC1)c1c(C)cccc1C,-7,-7*
COc1ccc(CCNC(=O)CNC(=O)c2ccccc2Br)cc1OC,nt,i
COc1ccc(CCNC(=O)Cc2ccc([N+](=O)[O-])cc2)cc1OC,nt,i
Cc1c(C)n(Cc2ccccc2)c2ccc(C(=O)NCCN3CCOCC3)cc12,0.84,i
O=C(CN1C(=O)C2CCCCC2C1=O)Nc1nc2ccc(F)cc2s1 (stereo not drawn),-6.2,-6.2*
COc1ccccc1OCC(=O)NCCNC(=O)COc1ccccc1OC,nt,i
CCCCC(CC)CNC(=O)c1ccc2c(c1)OCO2 (stereo not drawn),-7,-7*
CC(C)C(c1nnnn1C1CCCC1)N(C)C1CCCCC1 (stereo not drawn),1,i
Cc1ccc2nc(SCC3CCCCO3)[nH]c2c1 (stereo not drawn),nt,i
O=C(NCCCNC(=O)c1cnccn1)c1ccc(Br)cc1,nt,i
Brc1ccc(NCc2cccc3ccccc23)nc1,-6,-6*
CCN(CC)C(=O)c1sc2nc(-c3cccs3)cc(-c3cccs3)c2c1N,nt,i
CS(=O)(=O)N(CC(=O)N1CCOCC1)c1ccccc1Br,0.78,i
Cn1c(=O)n(C)c2cc(N3CCCCC3)c(NC(=O)c3cccc(Cl)c3)cc21,nt,i
SMILES,KCNQ2 pot,KCNQ2 inh
O=C(Nc1ccc(Cl)cc1)N(C1=NCCC1)c1ccc(OC(F)F)cc1,-5.7,-5.7*
CC(=O)Nc1ccc(S(=O)(=O)N2CCN=C2SCc2ccc([N+](=O)[O-])cc2)cc1,nt,i
COc1ccc(CN(CC(=O)NC(C)C)C(=O)CCC(=O)Nc2nccs2)cc1,nt,i
CC(C)COc1ccc(C(=O)Nc2scc(-c3ccc(Cl)cc3Cl)c2C(N)=O)cc1,-7.1,-7.1*
O=c1c2ccccc2nc(SCc2cccc(F)c2)n1Cc1ccco1,-6.2,-6.2*
Cc1ccc(CS(=O)Cc2ccc(C(=O)NCc3ccc(OC(C)C)cc3)o2)cc1 (stereo not drawn),nt,i
CCCCNC(=O)c1onc(CSc2ccc(F)c(F)c2)c1C(=O)NCCCC,nt,i
COc1ccc(CNc2nc3nc(C)cc(C)n3n2)cc1OC,0.53,i
S=C(Nc1cccnc1)NC1CC2CCC1C2 (stereo not drawn),0.26,i
COc1ccc(NC(=O)C2CCCN(S(=O)(=O)c3ccccc3)C2)c(OC)c1 (stereo not drawn),nt,i
Cc1ccc(C(c2cc(Br)ccc2O)N2CCSCC2)cc1 (stereo not drawn),-5.8,-5.8*
NC(=O)COc1ccc(/C=N\NC(=O)c2ccc(-c3ccccc3)cc2)cc1,nt,i
O=C(COC(=O)c1cccc(Cl)c1)NCCN1C(=O)CSC1=O,0.05,i
COc1ccccc1C(CCN(Cc1cccs1)C(C)=O)c1ccco1 (stereo not drawn),nt,i
CN(CC(=O)Nc1cc(Cl)cc(Cl)c1)Cc1cccs1,-5.6,-5.6*
CC(NC(=O)c1c(O)c2ccccc2n(C)c1=O)c1ccccc1 (stereo not drawn),-5.8,-5.8*
CCN(CC)CCCn1c2c(c(SCC(=O)Nc3ccccc3Cl)nc1=O)CCC2,nt,i
CC(C)CCOP(=O)(c1ccc(N(C)C)cc1)C(O)c1c(Cl)cccc1Cl (stereo not drawn),-5.6,-5.6*
CC(C)(C)C(=O)Cn1c(=N)n(Cc2ccccc2)c2ccccc21,-6.2,-6.2*
CCCN(CC1CC1)c1nc(C)nc(Nc2c(Cl)cc(Cl)cc2Cl)c1Cl,-5.6,-5.6*
CCOc1ccc(C(=O)NC(Cc2ccccc2)C(=O)OC)cc1 (stereo not drawn),nt,i
O=C(CCCN1CCOCC1)c1ccc2c(c1)OCCO2,0.39,i
CC1CCN(c2cc(C#N)c(C#N)cc2[N+](=O)[O-])CC1,0.25,i
COc1ccc(C(=O)NC2CCCc3ccccc32)cc1OC1CCN(C(C)=O)CC1 (stereo not drawn),0.9,i
COC/C=C/C1=CC2=CC(=O)C(C)(OC(=O)c3cnc4ccccc4n3)C(=O)C2=CO1 (stereo not drawn),nt,i
SMILES,KCNQ2 pot,KCNQ2 inh
COc1ccc(C)cc1NC(=O)CN1C(=O)COc2ccc(C)cc21,nt,i
O=C1NC(c2ccccc2)=C(c2ccc3ccccc3n2)C(c2ccccc2)N1 (stereo not drawn),nt,i
COC(=O)c1cc(=O)n(Cc2ccc(F)cc2)c(=Nc2ccccc2)s1,-5.8,-5.8*
CCN(CC)c1nc(C)c2c(c1C#N)CC(C)(C)OC2,-6.7,-6.7*
CCCCOC(=O)CSC1=C(C#N)C(c2ccccc2OCC)C(C#N)C(=O)N1 (stereo not drawn),7.1*,i
CC(NC(=O)COc1ccccc1F)C1CC2CCC1C2 (stereo not drawn),-6,-6*
CCOC(=O)c1ccccc1NC(=O)CSc1nnc(COc2ccccc2C)n1C,-7.1,-7.1*
COc1ccc(C(=O)Nc2cc(OC)ccc2OC)cc1,0.02,i
C=CCn1c(-c2csc(-c3ccccc3)n2)n[nH]c1=S,0.16,i
Cc1ccc(C2(CCNC(C)c3cccs3)CCOC(C(C)C)C2)cc1 (stereo not drawn),nt,i
Cc1c(C(=O)c2ccccc2)c(=O)n(C)c(=O)n1C,nt,i
COc1ccc(CCN(Cc2cc3cc(C)c(C)cc3nc2Cl)C(=O)C2CC2)cc1,-6.5,-6.5*
Cc1ccc(NC(=O)C2Cc3ccccc3CN2C(=O)c2ccccc2)cc1Cl (stereo not drawn),-6.1,-6.1*
Cc1cc(C)cc(NCc2ccncc2)c1,nt,i
CC(C)(C)c1cc(C(=O)C[n+]2ccc(C(=O)NCCCO)cc2)cc(C(C)(C)C)c1O,0.37,i
COc1ccc(S(=O)(=O)NCC2CCCN(Cc3cn(C)nc3C)C2)cc1 (stereo not drawn),nt,i
